# Experimental data published in the supplement of paper PMC6992640.
# ± gives the standard deviation of the averaged measurements.
# What was measured:
# Test in all cases: cell viability (% of vehicle); higher = less cytotoxic
# Conditions in all cases: 10 µM; 72 h
# HCI01 = tested on: HCI01 (cells of a triple-negative basal-like breast cancer xenograft)
# HCI03 = tested on: HCI03 (cells of an ER-positive luminal breast cancer xenograft)
# HCI09 = tested on: HCI09 (cells of a triple-negative luminal androgen receptor type breast cancer xenograft)
# HCI11 = tested on: HCI11 (cells of an ER-positive luminal breast cancer xenograft)
# HCI13 = tested on: HCI13 (cells of an ER-positive luminal breast cancer xenograft)
# HCI16 = tested on: HCI16 (cells of a triple-negative basal-like breast cancer xenograft)
# UCD52 = tested on: UCD52 (cells of a triple-negative basal-like breast cancer xenograft)
# WHIM2 = tested on: WHIM2 (cells of a triple-negative basal-like breast cancer xenograft)
# WHIM30 = tested on: WHIM30 (cells of a triple-negative basal-like breast cancer xenograft)
# 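Further: PDX cells carrying CMV promoter-driven luciferase, viability read as total photon flux per second by IVIS imaging following D-luciferin, vehicle control 0.1% DMSO.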
Structure (SMILES),cell viability (HCI01),cell viability (HCI03),cell viability (HCI09),cell viability (HCI11),cell viability (HCI13),cell viability (HCI16),cell viability (UCD52),cell viability (WHIM2),cell viability (WHIM30)
O=S(=O)([O-])CCSSCCS(=O)(=O)[O-].[Na+].[Na+] [Dimesna],111 ± 23,150,97 ± 6.5,103,122 ± 15,124,111 ± 8.6,128 ± 9.9,125 ± 12
NC(=O)N1c2ccccc2C=Cc2ccccc21 [Carbamazepine],107 ± 2.9,103,94.3 ± 32,106,91.8 ± 1.1,99.6,85.8 ± 4.4,75.2 ± 22,98.8 ± 4.5
CCN1CCCC1CNC(=O)c1cc(S(N)(=O)=O)ccc1OC (configuration not stated) [Levosulpiride],127 ± 9.1,126,99.33 ± 0.17,98.2,77.9 ± 5.7,134,93.9 ± 1.6,109 ± 7.3,100 ± 7.4
O=C1CCCC(=O)C1C(=O)c1ccc(C(F)(F)F)cc1[N+](=O)[O-] [Nitisinone],105 ± 31,110,93.2 ± 5.5,87.8,109 ± 25,137,103 ± 10,79.6 ± 4.9,149 ± 19
CCCCC(=O)N(Cc1ccc(-c2ccccc2-c2nn[nH]n2)cc1)C(C(=O)O)C(C)C (configuration not stated) [Valsartan],112 ± 6,118,118 ± 24,97.2,116 ± 24,119,108 ± 10,101 ± 16,199 ± 25
O=P(O)(O)C(O)(Cn1ccnc1)P(=O)(O)O [Zoledronic Acid],134 ± 17,135,88.4 ± 13,172,75.2 ± 8.7,94.7,60.6 ± 1.4,68.7 ± 15,107 ± 21
OCCN(CCO)c1nc(N2CCCCC2)c2nc(N(CCO)CCO)nc(N3CCCCC3)c2n1 [Dipyridamole],90.2 ± 14,116,87.4 ± 23,105,96.2 ± 6.1,150,89.6 ± 3.4,112 ± 34,142 ± 12
CS(=O)(=O)c1ccc(C(O)C(CO)NC(=O)C(Cl)Cl)cc1 (configuration not stated) [Thiamphenicol],109 ± 26,104,85.8 ± 3.5,82.9,64.4 ± 4.1,103,84.7 ± 13,107 ± 29,122 ± 6.1
CCC1OC(=O)CC(O)C(C)C(OC2OC(C)C(O)C(N(C)C)C2O)C(CCN2CC(C)CC(C)C2)CC(C)C(=O)C=CC(C)=CC1COC1OC(C)C(O)C(OC)C1OC (configuration not stated) [Tilmicosin],89.4 ± 32,116,82 ± 4.8,80.9,99.5 ± 6.4,102,77.7 ± 9.9,84.1 ± 3.9,97 ± 10
NCC1OC(OC2C(N)CC(N)C(OC3OC(CO)C(O)C(N)C3O)C2O)C(N)CC1O (configuration not stated) [Tobramycin],112 ± 23,124,98.5 ± 5.4,83.1,58 ± 9.4,88,85.3 ± 6.8,122 ± 32,123 ± 5.3
NS(=O)(=O)c1cc2c(cc1Cl)NC=NS2(=O)=O [Chlorothiazide],101 ± 4.1,149,102 ± 12,121,134 ± 16,90,93.8 ± 13,89.4 ± 27,124 ± 29
NC(=O)c1ccc(I)c([N+](=O)[O-])c1 [Iniparib (BSI-201)],121 ± 21,198,123 ± 20,82.6,124 ± 31,106,114 ± 5.4,181 ± 22,129 ± 22
Clc1ccccc1C(c1ccccc1)(c1ccccc1)n1ccnc1 [Clotrimazole],82.5 ± 21,70.8,55.1 ± 39,95.1,85.5 ± 21,79.8,79.6 ± 8.2,73.7 ± 16,125 ± 1
CCC1(O)CC2CN(CCc3c([nH]c4ccccc34)C(C(=O)OC)(c3cc4c(cc3OC)N(C)C3C(O)(C(=O)OC)C(OC(C)=O)C5(CC)C=CCN6CCC43C65)C2)C1.O=S(=O)(O)O (configuration not stated) [Vinblastine sulfate],127 ± 23,88.5,61 ± 26,102,40.1 ± 2.1,144,80.3 ± 1.4,76.8 ± 13,102 ± 19
Oc1ccc(C2CNCCc3c2cc(O)c(O)c3Cl)cc1 (configuration not stated) [Fenoldopam],125 ± 16,101,107 ± 8.1,101,90.4 ± 2.4,124,110.5 ± 0.48,96.8 ± 13,126 ± 9.5
O=C1CCC(C(=O)N2CSCC2C(=O)O)N1 (configuration not stated) [Pidotimod],93.1 ± 30,137,96.2 ± 5.1,96.7,132 ± 3.4,108,98.5 ± 9.8,90 ± 22,122 ± 2.3
C[N+](C)(C)CCOC(N)=O.[Cl-] [Carbamoylcholine chloride],108 ± 11,120,89.4 ± 1.1,71.4,112 ± 4.6,124,95.6 ± 2.4,127 ± 7,98.9 ± 1.4
CCN(Cc1ccncc1)C(=O)C(CO)c1ccccc1 (configuration not stated) [Tropicamide],112 ± 15,136,106 ± 11,101,136 ± 23,110,74.6 ± 14,91.4 ± 14,98.61 ± 0.95
COCCCN1CCC(NC(=O)c2cc(Cl)c(N)c3c2OCC3)CC1 [Prucalopride],86.2 ± 8.4,134,99.9 ± 20,94.2,120 ± 13,122,89.3 ± 11,91.4 ± 9.2,123 ± 2.2
Cc1ccc(O)c(C(CCN(C(C)C)C(C)C)c2ccccc2)c1.O=C(O)C(O)C(O)C(=O)O (configuration not stated) [Tolterodine tartrate],113 ± 38,101,96.8 ± 7.1,93.6,97.1 ± 18,133,60.5 ± 8.9,91.5 ± 2.5,92.5 ± 1.7
CN1C2CCCC1CC(NC(=O)c1nn(C)c3ccccc13)C2.Cl (configuration not stated) [Granisetron HCl],116 ± 6.1,111,90.4 ± 1.8,97.6,96.2 ± 16,89.6,113 ± 3.7,88.1 ± 22,115 ± 16
Nc1nc(F)nc2c1ncn2C1OC(CO)C(O)C1O (configuration not stated) [Fludarabine],131 ± 27,134,103 ± 10,116,165 ± 10,171,105 ± 4,106 ± 2,121 ± 8.2

Structure (SMILES),cell viability (HCI01),cell viability (HCI03),cell viability (HCI09),cell viability (HCI11),cell viability (HCI13),cell viability (HCI16),cell viability (UCD52),cell viability (WHIM2),cell viability (WHIM30)
CCC1=CC2CN(C1)Cc1c([nH]c3ccccc13)C(C(=O)OC)(c1cc3c(cc1OC)N(C)C1C(O)(C(=O)OC)C(OC(C)=O)C4(CC)C=CCN5CCC31C54)C2 (configuration not stated) [Vinorelbine],100 ± 15,105,70.5 ± 25,78.5,46 ± 4.7,167,57.5 ± 23,60.5 ± 12,96.7 ± 3.6
CC(=O)OC1(C(C)=O)CCC2C3C=C(Cl)C4=CC(=O)C5CC5C4(C)C3CCC21C (configuration not stated) [Cyproterone Acetate],88.6 ± 12,112,73.1 ± 17,87.1,145 ± 8,110,89.2 ± 7.3,116 ± 34,128 ± 7.7
Cc1[nH]c(=O)c(C#N)cc1-c1ccncc1 [Milrinone],124 ± 0.28,117,96.6 ± 32,102,98 ± 13,94,90.5 ± 4.6,101 ± 10,106 ± 18
CO[C@H]1O[C@@H]2OC3(C)CC[C@H]4[C@H](C)CC[C@@H]([C@H]1C)[C@@]24OO3 [Artemether],116 ± 31,121,94.4 ± 26,102,95.8 ± 0.62,106,97.88 ± 0.13,97.7 ± 8.3,75.18 ± 0.081
C[N+]1(C)[C@@H]2C[C@@H](OC(=O)C(O)(c3cccs3)c3cccs3)C[C@H]1[C@@H]1O[C@@H]12.[Br-] [Tiotropium Bromide],124 ± 17,116,106 ± 18,102,116 ± 12,103,88.9 ± 4.2,94.7 ± 18,125 ± 12
Cc1ccnc2c1NC(=O)c1cccnc1N2C1CC1 [Nevirapine],112 ± 2.5,105,122 ± 49,113,96.5 ± 3.9,96,96.8 ± 6.9,93.1 ± 23,130 ± 5.6
O=c1ncnc2[nH][nH]cc1-2 [Allopurinol],111 ± 8.6,132,94.3 ± 13,110,98.9 ± 12,103,84.5 ± 3.3,97.49 ± 0.5,122 ± 8.1
CC(C)NCC(O)COc1ccc(CCOCC2CC2)cc1.Cl (configuration not stated) [Levobetaxolol HCl],125 ± 30,104,112 ± 18,105,145 ± 15,127,109 ± 18,96.8 ± 13,114 ± 14
CC1CCc2c(N3CCC(O)CC3)c(F)cc3c(=O)c(C(=O)O)cn1c23 (configuration not stated) [Nadifloxacin],83.8 ± 17,122,79 ± 2.1,93.8,103 ± 3.5,120,77.6 ± 6.6,74.2 ± 3.4,122 ± 6.2
CC12CCC3c4ccc(O)cc4CCC3C1CC(O)C2O (configuration not stated) [Estriol],132 ± 20,118,125 ± 36,91.7,152 ± 25,152,105 ± 16,98.4 ± 8.9,150 ± 11
N#CC1CC2CC2N1C(=O)C(N)C12CC3CC(CC(O)(C3)C1)C2 (configuration not stated) [Saxagliptin],95 ± 7.6,145,82.1 ± 5.7,89.2,85.7 ± 7,93.8,97.4 ± 5.6,123 ± 7.2,98 ± 2.8
CCn1cc(C(=O)O)c(=O)c2ccc(C)nc21 [Nalidixic acid],86 ± 19,114,96.6 ± 10,92.1,113 ± 3,103,79 ± 6.3,87.7 ± 7.2,112 ± 12
CN1CCN2c3ccccc3Cc3ccccc3C2C1.Cl (configuration not stated) [Mianserin HCl],124 ± 24,98.3,89.4 ± 4.5,95.9,90 ± 21,92.4,74.3 ± 4.9,73.1 ± 24,109 ± 3.4
CCOc1cc(N)c(Cl)cc1C(=O)NCC1CN(Cc2ccc(F)cc2)CCO1.O=C(O)CC(O)(CC(=O)O)C(=O)O (configuration not stated) [Mosapride Citrate],138 ± 14,110,83.1 ± 9.6,116,103 ± 23,118,106 ± 2.8,82.6 ± 16,136 ± 5.5
O=C(O)c1cc(=O)[nH]c(=O)[nH]1 [Orotic acid],90.2 ± 12,100,88.5 ± 22,93.2,85.7 ± 3.8,120,93.6 ± 9.7,102.1 ± 0.24,76.6 ± 5.3
CCCCNc1ccc(C(=O)OCCN(C)C)cc1.Cl [Tetracaine HCl],130 ± 19,134,105 ± 25,121,122 ± 19,99,90.7 ± 13,92.2 ± 17,103.43 ± 0.084
CC(C(=O)O)c1ccc2c(c1)Cc1cccnc1O2 (configuration not stated) [Pranoprofen],113 ± 13,128,93.6 ± 16,78.6,123 ± 16,125,98.8 ± 19,110 ± 3.3,111 ± 22
CCn1cc(C(=O)O)c(=O)c2cc(F)c(N3CCN(C)CC3)cc21.CS(=O)(=O)O [Pefloxacin Mesylate],92.2 ± 33,137,105.3 ± 0.55,103,160 ± 5.2,153,113 ± 2.6,80.5 ± 16,144 ± 11
CC(C(=O)O)c1cccc(Oc2ccccc2)c1 (configuration not stated) [Fenoprofen calcium hydrate],98.6 ± 19,104,94.2 ± 14,89,101 ± 6.6,120,85 ± 3.6,105 ± 1.2,139 ± 25
C=CCc1cc(OC)c(O)c(C(=O)NCCO)c1 [Alibendol],98.3 ± 18,139,107 ± 17,110,68 ± 5,133,109 ± 3.4,115 ± 23,138 ± 20
COc1ccc(-c2nc3ccc(C4=NNC(=O)CC4C)cc3[nH]2)cc1 (configuration not stated) [Pimobendan],134 ± 7.2,132,129 ± 48,132,146 ± 11,121,119 ± 5.9,168.4 ± 1.3,119 ± 7
